# In the supplement of paper PMC10849652:
# About 7,900 targets were measured; listed, in parts, are those with a hit and a random draw of the rest. About 0.6% of all pairs of compound and target were hits. Values without a mark were called inactive.
# Tests used:
# Test in all cases: log2 fold change, soluble protein after heating vs DMSO (PISA); higher = thermal stabilisation; K562 cells, 10 uM, 30 min; active = over 0.2 and 3.5 SD of the protein, either way, in both replicates (recomputed)
# [1] = target: ZW10 (UniProt O43264)
# Chain of ZW10 (O43264 whole entry, looked up): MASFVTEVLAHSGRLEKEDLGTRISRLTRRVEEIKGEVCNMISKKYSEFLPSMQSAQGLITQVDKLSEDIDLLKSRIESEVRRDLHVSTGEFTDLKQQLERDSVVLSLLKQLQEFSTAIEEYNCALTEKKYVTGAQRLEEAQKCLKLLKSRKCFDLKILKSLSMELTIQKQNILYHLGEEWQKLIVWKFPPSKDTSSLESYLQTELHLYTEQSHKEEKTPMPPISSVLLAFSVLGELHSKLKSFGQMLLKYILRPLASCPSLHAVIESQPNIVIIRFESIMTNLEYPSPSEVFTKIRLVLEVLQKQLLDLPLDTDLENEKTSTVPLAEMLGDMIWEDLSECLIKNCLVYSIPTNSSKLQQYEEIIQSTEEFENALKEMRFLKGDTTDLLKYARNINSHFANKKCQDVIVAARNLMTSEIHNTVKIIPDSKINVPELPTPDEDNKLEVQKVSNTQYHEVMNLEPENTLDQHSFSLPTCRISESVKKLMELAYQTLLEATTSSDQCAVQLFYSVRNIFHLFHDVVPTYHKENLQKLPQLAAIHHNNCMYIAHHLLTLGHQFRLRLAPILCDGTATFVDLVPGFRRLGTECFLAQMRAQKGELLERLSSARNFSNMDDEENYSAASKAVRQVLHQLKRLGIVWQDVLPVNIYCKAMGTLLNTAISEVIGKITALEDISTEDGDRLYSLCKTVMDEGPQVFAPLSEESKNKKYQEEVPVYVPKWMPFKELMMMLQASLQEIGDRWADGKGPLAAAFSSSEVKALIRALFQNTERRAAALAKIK
# Outline: (§1)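 K562 cells (2×10^6 cells/mL) were treated with 10 μM compound for 30 min, and aliquots were heated for 3 min over 48°C-58°C. Pooled aliquots were extracted in PBS with 0.5% NP-40 at 4°C, and the supernatant after 21,000xg for 90 min was measured by TMTpro 16plex LC-MS/MS with channel sums equalised. Reported thermal stability, relative to control samples and from duplicates, is a log2 fold change.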
# [2] = target: ZWILCH (UniProt Q9H900)
# Chain of ZWILCH (Q9H900 whole entry, looked up): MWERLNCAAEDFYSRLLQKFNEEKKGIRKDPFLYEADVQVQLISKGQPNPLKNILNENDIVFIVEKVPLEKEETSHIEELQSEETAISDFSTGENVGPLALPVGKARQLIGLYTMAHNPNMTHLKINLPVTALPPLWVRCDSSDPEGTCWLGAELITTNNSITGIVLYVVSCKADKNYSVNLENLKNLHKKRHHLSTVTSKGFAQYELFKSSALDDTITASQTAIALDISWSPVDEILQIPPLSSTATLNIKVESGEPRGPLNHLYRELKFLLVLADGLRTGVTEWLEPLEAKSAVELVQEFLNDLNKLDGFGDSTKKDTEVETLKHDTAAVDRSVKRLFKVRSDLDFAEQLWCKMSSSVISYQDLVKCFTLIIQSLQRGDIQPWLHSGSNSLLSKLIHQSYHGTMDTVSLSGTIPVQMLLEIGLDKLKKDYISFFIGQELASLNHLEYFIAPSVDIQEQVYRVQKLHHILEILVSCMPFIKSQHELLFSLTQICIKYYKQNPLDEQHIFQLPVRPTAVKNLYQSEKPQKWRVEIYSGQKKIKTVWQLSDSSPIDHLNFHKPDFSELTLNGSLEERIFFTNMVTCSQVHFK
# Outline: as §1
# [3] = target: ZYG11B (UniProt Q9C0D3)
# Chain of ZYG11B (Q9C0D3 whole entry, looked up): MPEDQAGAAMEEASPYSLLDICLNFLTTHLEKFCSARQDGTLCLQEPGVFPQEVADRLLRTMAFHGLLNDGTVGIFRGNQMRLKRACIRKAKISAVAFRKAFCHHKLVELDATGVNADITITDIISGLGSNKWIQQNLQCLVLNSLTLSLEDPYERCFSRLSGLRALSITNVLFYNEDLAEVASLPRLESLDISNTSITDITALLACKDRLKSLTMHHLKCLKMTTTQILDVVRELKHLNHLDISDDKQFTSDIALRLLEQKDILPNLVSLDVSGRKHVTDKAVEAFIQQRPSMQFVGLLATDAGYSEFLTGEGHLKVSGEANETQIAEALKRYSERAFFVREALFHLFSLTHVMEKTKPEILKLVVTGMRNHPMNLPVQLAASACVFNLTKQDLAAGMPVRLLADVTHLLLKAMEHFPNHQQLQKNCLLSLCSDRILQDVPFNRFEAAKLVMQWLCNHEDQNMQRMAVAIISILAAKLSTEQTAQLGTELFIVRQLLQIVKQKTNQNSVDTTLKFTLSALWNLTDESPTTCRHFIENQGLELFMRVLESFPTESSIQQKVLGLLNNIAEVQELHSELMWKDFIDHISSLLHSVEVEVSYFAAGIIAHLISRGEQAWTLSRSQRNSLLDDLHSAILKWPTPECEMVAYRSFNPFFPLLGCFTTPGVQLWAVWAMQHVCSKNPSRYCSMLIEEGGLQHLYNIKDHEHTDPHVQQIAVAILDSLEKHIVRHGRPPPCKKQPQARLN
# Outline: as §1
Compound,log2 fold change [1],log2 fold change [2],log2 fold change [3]
Cc1ccc(NC(=O)c2cccc(N(C)C)c2)cc1NC(=O)c1ccc(O)cc1,-0.043,0.238,-0.018
Nc1ccccc1NC(=O)c1ccc(CNC(=O)OCc2cccnc2)cc1 [entinostat],0.063,0.002,0.013
CN1CCc2c(c3ccccc3n2Cc2ccc(C(=O)NO)cc2)C1 [Tubastatin A],0.031,-0.028,0.04
CCCCN(Cc1ccc(C(=O)NO)cc1)C(=O)Nc1ccccc1 [Nexturastat A],0.093,-0.008,-0.011
NC(=O)Nc1cc(-c2cccc(F)c2)sc1C(=O)N[C@H]1CCCNC1,-0.021,0,-0.033
COC(=O)N[C@@H](C)CNc1nccc(-c2cn(C(C)C)nc2-c2cc(Cl)cc(NS(C)(=O)=O)c2F)n1 [encorafenib],0.094,0.076,-0.055
CC(C)(C)Cn1c(N)nc2ccc(-c3[nH]c(C(C)(C)C)nc3-c3ccc(F)cc3)nc21 [ralimetinib],0.032,0.049,-0.046
O=C(CCCCCCC(=O)Nc1ccccc1)NO [vorinostat],0.085,0.056,0.053
Cc1nc(Nc2ncc(C(=O)Nc3c(C)cccc3Cl)s2)cc(N2CCN(CCO)CC2)n1 [dasatinib],-0.124,-0.05,-0.017
c1cn2cc(-c3ccc4cn[nH]c4c3)nc(Nc3ccc(N4CCOCC4)cc3)c2n1 [entospletinib],0.063,0.022,0.068
CON(C)C(=O)N1N=C(c2cc(F)ccc2F)S[C@@]1(CCCN)c1ccccc1 [filanesib],0.052,0.016,0.014
CC(C)N(C[C@H]1O[C@@H](n2cnc3c(N)ncnc32)[C@H](O)[C@@H]1O)[C@H]1C[C@@H](CCc2nc3cc(C(C)(C)C)ccc3[nH]2)C1 [pinometostat],0.152,0.074,0.01
CCn1c(C(=O)N(C2CC2)C2CC2)cc2c3c(ncn3C)c(Nc3cc(C)n(C)n3)nc21,-0.06,0.021,-0.017
Cc1cc(Nc2cc(CN3CCOCC3)c3nc(C)c(Cc4ccc(Cl)cc4F)n3n2)n[nH]1 [gandotinib],-0.108,-0.12,0.093
CCCc1cc(C)[nH]c(=O)c1CNC(=O)c1cc(-c2ccnc(N3CCN(C)CC3)c2)cc2c1cnn2C(C)C,0.072,0.004,0.1
C[C@H](Nc1ncnc2nc[nH]c12)c1cc2cccc(Cl)c2c(=O)n1-c1ccccc1 [duvelisib],-0.002,0.044,0.062
CS(=O)(=O)c1ccc(-c2cnc(N)c(C(=O)Nc3ccccc3)n2)cc1,0.027,-0.003,0.01
O=C(Nc1nc2ccccc2n1CCN1CCOCC1)c1cccc([N+](=O)[O-])c1 [IRAK-1-4 Inhibitor I],-0.076,-0.042,0.044
Cc1ccc(C(=O)N(CCCN)[C@@H](c2nc3cc(Cl)ccc3c(=O)n2Cc2ccccc2)C(C)C)cc1 [ispinesib],-0.179,-0.045,0.041
Cc1ccc(NC(=O)c2cccc(C(C)(C)C#N)c2)cc1Nc1ccc2ncn(C)c(=O)c2c1,0.015,0,-0.006
Cc1cc(Nc2cc(N3CCN(C)CC3)nc(Sc3ccc(NC(=O)C4CC4)cc3)n2)n[nH]1 [tozasertib],0.068,0.041,-0.031
Cc1ccc(Sc2cncc3sc(C(N)=O)cc23)cc1,0.018,-0.068,-0.028
C/C(=N\NC(=O)c1cccc(S(=O)(=O)N2CCOCC2)c1)c1cc(Cl)ccc1O,0.075,0.038,0.006

Compound,log2 fold change [1],log2 fold change [2],log2 fold change [3]
Cc1cn(-c2cc(NC(=O)c3ccc(C)c(Nc4nccc(-c5cccnc5)n4)c3)cc(C(F)(F)F)c2)cn1 [nilotinib],-0.088,-0.047,0.025
CN1CCN(CCOc2cc(OC3CCOCC3)c3c(Nc4c(Cl)ccc5c4OCO5)ncnc3c2)CC1 [saracatinib],-0.031,-0.012,-0.051
CC(C)(O)CC(=O)NCCn1ccc2ncnc(Nc3ccc(Oc4cccc(C(F)(F)F)c4)c(Cl)c3)c21,-0.027,0.012,-0.017
COc1cccc2cc(-c3nc([C@H]4CC[C@H](C(=O)O)CC4)n4ncnc(N)c34)[nH]c12,-0.051,-0.041,0.02
Cc1cccc(CC(=O)N2CCc3c2ccc(-c2cn(C)c4ncnc(N)c24)c3F)n1,0.034,0.027,-0.031
CS(=O)(=O)N1CCN(Cc2cc3nc(-c4cccc5[nH]ncc45)nc(N4CCOCC4)c3s2)CC1 [pictilisib],0.005,-0.026,0.104
Cc1ncc(-c2ccnc(Nc3ccc(S(C)(=O)=O)cc3)n2)n1C(C)C,0,0.071,0.037
O=C1NC(=O)C(c2cnc3ccccn23)=C1c1cn2c3c(cc(F)cc13)CN(C(=O)N1CCCCC1)CC2,0.054,0.051,0.019
CN1CCN(c2nc(C3=C(c4c[nH]c5ccccc45)C(=O)NC3=O)c3ccccc3n2)CC1 [sotrastaurin],-0.089,-0.059,0.026
COc1cc(Nc2ncc3c(n2)-c2ccc(Cl)cc2C(c2c(F)cccc2OC)=NC3)ccc1C(=O)O [alisertib],0.031,-0.024,-0.155
CC[C@@H]1C(=O)N(C)c2cnc(Nc3ccc(C(=O)NC4CCN(C)CC4)cc3OC)nc2N1C1CCCC1,-0.197,-0.078,-0.031
CC1=C(C(=O)Nc2cc3cn[nH]c3cc2F)C(c2ccc(C(F)(F)F)cc2)CC(=O)N1 (stereo not drawn),-0.033,-0.051,-0.06
CCCS(=O)(=O)Nc1ccc(F)c(C(=O)c2c[nH]c3ncc(-c4ccc(Cl)cc4)cc23)c1F [vemurafenib],0.025,0.04,0.048
Cc1ccc2c(=O)c3ccccc3n(CCCN)c2c1C,0.013,0.013,0.009
C#Cc1cccc(Nc2ncnc3cc(OCCOC)c(OCCOC)cc23)c1 [erlotinib],0.016,0.009,-0.015
CNc1nc(-c2ccc3c(N)n[nH]c3c2)cc(N2C[C@@H](C(=O)NC3CCCCC3)CC[C@H]2C)n1,0.009,-0.037,0.002
CC[C@H](C)[C@H](NC(=O)[C@H]([C@@H](C)CC)N(C)C(C)=O)C(=O)N[C@H](C(=O)N[C@@H](CC(C)C)C(=O)[C@@]1(C)CO1)[C@@H](C)O [epoxomicin],-0.046,0.013,0.123
CC(C)c1cnn2c(NCc3ccccc3)cc(NCCCCCCN)nc12,-0.213,-0.107,0.058
NC1(Cc2ccc(Cl)cc2)CCN(c2ncnc3[nH]ccc23)CC1,-0.062,-0.049,0.055
C[C@@H](Oc1cc(-c2cnn(C3CCNCC3)c2)cnc1N)c1c(Cl)ccc(F)c1Cl [crizotinib],-0.137,-0.068,-0.031
Cn1cc(-c2ccc3c(c2)CCN3C(=O)Cc2cccc(C(F)(F)F)c2)c2c(N)ncnc21,-0.076,-0.057,0.063
CC[C@@H]1C(=O)N(C)c2cnc(Nc3ccc(C(=O)N[C@H]4CC[C@H](N5CCN(CC6CC6)CC5)CC4)cc3OC)nc2N1C(C)C [volasertib],-0.399 (active),-0.266 (active),0.002
Cn1c2cc(S(C)=O)sc2c2cnn(Cc3cccc(N)c3)c(=O)c21 (stereo not drawn),0.115,-0.04,-0.053
